Results as given in PubChem BioAssay (EPA / NIEHS).
Records with an inconclusive call do not appear. Activity calls are given as the source filed them. Rule for the calls, unless noted: active = hit-call score of the fitted dose curve at least 0.9, where 1 is the maximum; inactive = score below 0.9.

Columns and labels:
[1] = ATG_TCF_b_cat_CIS: Attagene CIS-FACTORIAL HepG2 Assay for human T-Cell-Factor with beta-catenin (TCF/b-cat) (AID 2282965); conditions: HepG2 TCF/beta-catenin cis-reporter transcription, actives raise or lower the signal
In short: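 Endogenous TCF/LEF activity read as reporter transcript level via RT-PCR and capillary electrophoresis fluorescence in transfected HepG2, 24 h exposure; gain or loss of signal fitted against DMSO controls.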

[2] = ATG_TAL_CIS: Attagene CIS-FACTORIAL HepG2 Assay for human TAL Basal Promoter (AID 2282966); conditions: HepG2 Attagene cis-factorial TAL promoter reporter; actives raise or lower the signal;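 note: background control endpoint measuring basal TAL promoter reporter mRNA not a specific factor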
In short: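 HepG2, transient MRTU transfection, 24 h compound exposure; RNA → oligo(dT) RT → PCR → 6-FAM primer extension → HpaI digest → CE fluorescence. Bidirectional curve fit vs DMSO. Background-control readout.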

[3] = ATG_TGFb_CIS: Attagene CIS-FACTORIAL HepG2 Assay for human Transforming Growth Factor (TGF) (AID 2282967); conditions: HepG2 Attagene CIS TGFb reporter, mRNA transcription; actives raise or lower the signal
In short: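 After a 24-hour incubation with compound, transfected HepG2 cells were lysed for RNA; reporter cDNA was amplified, fluorescently end-labeled and separated by CE. DMSO served as baseline for bidirectional fits.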

[4] = ATG_VDRE_CIS: Attagene CIS-FACTORIAL HepG2 Assay for human Vitamin D Receptor Element (VDRE) (AID 2282968); conditions: HepG2 VDRE cis-reporter transcription, actives raise or lower the signal
In short: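 Readout is VDRE-driven reporter mRNA reflecting endogenous factor activity in human HepG2 cells, sampled 24 h post-dose. Quantification used labelled RT-PCR products separated by capillary electrophoresis; bidirectional analysis relative to DMSO.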

[5] = target: Estrogen receptor (Homo sapiens) (UniProt P03372); experiment: ATG_ERa_TRANS: Attagene TRANS-FACTORIAL HepG2 Assay for human Estrogen Receptor alpha (ERa) (AID 2282970; active = hit-call score of the fitted dose curve at least 0.9, where 1 is the maximum); conditions: HepG2 Attagene TRANS ERa GAL4 reporter, mRNA
Sequence of Estrogen receptor (Homo sapiens) (P03372 whole entry, looked up, the tested form may be a part): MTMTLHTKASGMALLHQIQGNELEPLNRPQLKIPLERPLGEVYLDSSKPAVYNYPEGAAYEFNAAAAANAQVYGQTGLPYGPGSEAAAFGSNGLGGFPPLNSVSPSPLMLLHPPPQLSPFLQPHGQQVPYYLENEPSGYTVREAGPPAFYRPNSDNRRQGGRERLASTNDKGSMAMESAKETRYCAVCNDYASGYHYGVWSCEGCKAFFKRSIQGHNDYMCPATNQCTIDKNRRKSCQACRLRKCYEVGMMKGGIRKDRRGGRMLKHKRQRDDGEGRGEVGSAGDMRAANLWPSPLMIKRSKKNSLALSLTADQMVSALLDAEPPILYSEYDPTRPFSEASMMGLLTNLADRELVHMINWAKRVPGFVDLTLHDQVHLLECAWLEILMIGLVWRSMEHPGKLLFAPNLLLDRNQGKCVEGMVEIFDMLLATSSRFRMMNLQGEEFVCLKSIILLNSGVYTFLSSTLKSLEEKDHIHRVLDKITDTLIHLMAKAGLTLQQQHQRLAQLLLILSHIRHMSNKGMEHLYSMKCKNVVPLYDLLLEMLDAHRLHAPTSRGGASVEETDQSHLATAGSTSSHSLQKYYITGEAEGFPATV
In short: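 Reporter mRNA induction after 24 hours, detected by fluorescent RT-PCR and capillary electrophoresis, gives the read-out. Cells are HepG2 transiently transfected with GAL4-UAS reporter transcription units responding to chimeric NR-Gal4. Activity is taken as gain of signal over DMSO baseline.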

[6] = target: X-box-binding protein 1 (Homo sapiens) (UniProt P17861); experiment: ATG_Xbp1_CIS: Attagene CIS-FACTORIAL HepG2 Assay for human X-box Binding Protein 1 (XBP1) (AID 2282972); conditions: HepG2 XBP1 cis-element reporter, Attagene multiplex; actives raise or lower the signal
Sequence of X-box-binding protein 1 (Homo sapiens) (P17861 whole entry, looked up): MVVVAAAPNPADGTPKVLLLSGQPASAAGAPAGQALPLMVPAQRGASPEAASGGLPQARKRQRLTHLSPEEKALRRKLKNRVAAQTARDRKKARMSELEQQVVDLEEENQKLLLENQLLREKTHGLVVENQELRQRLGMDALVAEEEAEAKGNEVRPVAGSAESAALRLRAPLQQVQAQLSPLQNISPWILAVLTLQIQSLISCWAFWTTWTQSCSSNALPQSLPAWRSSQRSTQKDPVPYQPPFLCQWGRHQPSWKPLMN
In short: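 Changes in reporter transcript abundance, read by RT-PCR and capillary electrophoresis, reflect endogenous transcription factor activity. Transfected HepG2 cells received compound for 24 hours; DMSO defined baseline for bidirectional analysis.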

[7] = ATG_M_19_TRANS: Attagene TRANS-FACTORIAL HepG2 Assay for M19 Transcription Factor (Internal Marker) (AID 2282974; active = hit-call score of the fitted dose curve at least 0.9, where 1 is the maximum); conditions: HepG2 Attagene TRANS-FACTORIAL M19 internal marker reporter
In short: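 Fluorescence of 6-FAM-labelled reporter cDNA fragments, separated by capillary electrophoresis, served as the readout. These derived from HepG2 cells carrying transfected GAL4-UAS reporter units after 24 h dosing, with DMSO as negative control.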

[8] = ATG_M_06_TRANS: Attagene TRANS-FACTORIAL HepG2 Assay for M06 Transcription Factor (Internal Marker) (AID 2282983; active = hit-call score of the fitted dose curve at least 0.9, where 1 is the maximum); conditions: HepG2 Attagene TRANS M06 internal marker reporter
In short: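 Read-out: fluorescent reporter cDNA fragments resolved by capillary electrophoresis after RT-PCR and HpaI cut. Source cells were HepG2 carrying transfected multi-reporter GAL4 constructs, dosed 24 h. Increase over DMSO control analysed.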

[9] = ATG_M_32_TRANS: Attagene TRANS-FACTORIAL HepG2 Assay for M32 Transcription Factor (Internal Marker) (AID 2282984; active = hit-call score of the fitted dose curve at least 0.9, where 1 is the maximum); conditions: HepG2 Attagene TRANS M32 internal marker reporter
In short: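 Internal background reporter in transfected HepG2: after 24 h chemical exposure, RNA reverse-transcribed, reporter cDNA amplified, fluorescently labelled and HpaI-cut, then sized by capillary electrophoresis. Gain of signal fitted against DMSO control.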

[10] = target: Nuclear receptor subfamily 4 group A member 2 (Homo sapiens) (UniProt P43354); experiment: ATG_NURR1_TRANS: Attagene TRANS-FACTORIAL HepG2 Assay for human Nuclear Receptor Related Protein 1 (NURR1) (AID 2282985; active = hit-call score of the fitted dose curve at least 0.9, where 1 is the maximum); conditions: HepG2 Attagene TRANS reporter, mRNA readout
Sequence of Nuclear receptor subfamily 4 group A member 2 (Homo sapiens) (P43354 whole entry, looked up, the tested form may be a part): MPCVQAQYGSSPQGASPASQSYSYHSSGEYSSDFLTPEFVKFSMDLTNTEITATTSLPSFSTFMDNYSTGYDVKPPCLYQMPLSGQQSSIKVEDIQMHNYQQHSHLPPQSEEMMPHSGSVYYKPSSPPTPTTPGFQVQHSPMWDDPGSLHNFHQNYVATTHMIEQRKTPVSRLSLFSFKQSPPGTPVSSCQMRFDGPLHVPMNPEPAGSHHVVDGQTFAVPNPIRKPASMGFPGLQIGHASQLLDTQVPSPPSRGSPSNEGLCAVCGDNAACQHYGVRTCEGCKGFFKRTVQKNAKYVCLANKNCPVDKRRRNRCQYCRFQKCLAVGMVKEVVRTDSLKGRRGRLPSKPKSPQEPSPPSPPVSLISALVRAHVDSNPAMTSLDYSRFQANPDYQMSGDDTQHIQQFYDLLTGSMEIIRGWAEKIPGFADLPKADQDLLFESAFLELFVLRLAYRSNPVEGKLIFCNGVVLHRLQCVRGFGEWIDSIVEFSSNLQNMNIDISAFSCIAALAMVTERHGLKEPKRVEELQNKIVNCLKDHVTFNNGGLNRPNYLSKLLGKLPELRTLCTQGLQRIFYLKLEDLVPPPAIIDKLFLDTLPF
In short: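 Reporter transcript induction, measured by RT-PCR with fluorescent labelling, HpaI digestion and capillary electrophoresis, after 24 hr dosing of human HepG2 cells transiently expressing an exogenous NR-Gal4 fusion with GAL4-UAS-driven reporters; DMSO as baseline.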

[11] = target: Transcriptional activator Myb (Homo sapiens) (UniProt P10242); experiment: ATG_Myb_CIS: Attagene CIS-FACTORIAL HepG2 Assay for human Myeloblastosis (Myb) Proto-Oncogene Transcription Factor (AID 2282986); conditions: HepG2 Attagene CIS-FACTORIAL Myb reporter transcription; actives raise or lower the signal
Sequence of Transcriptional activator Myb (Homo sapiens) (P10242 whole entry, looked up): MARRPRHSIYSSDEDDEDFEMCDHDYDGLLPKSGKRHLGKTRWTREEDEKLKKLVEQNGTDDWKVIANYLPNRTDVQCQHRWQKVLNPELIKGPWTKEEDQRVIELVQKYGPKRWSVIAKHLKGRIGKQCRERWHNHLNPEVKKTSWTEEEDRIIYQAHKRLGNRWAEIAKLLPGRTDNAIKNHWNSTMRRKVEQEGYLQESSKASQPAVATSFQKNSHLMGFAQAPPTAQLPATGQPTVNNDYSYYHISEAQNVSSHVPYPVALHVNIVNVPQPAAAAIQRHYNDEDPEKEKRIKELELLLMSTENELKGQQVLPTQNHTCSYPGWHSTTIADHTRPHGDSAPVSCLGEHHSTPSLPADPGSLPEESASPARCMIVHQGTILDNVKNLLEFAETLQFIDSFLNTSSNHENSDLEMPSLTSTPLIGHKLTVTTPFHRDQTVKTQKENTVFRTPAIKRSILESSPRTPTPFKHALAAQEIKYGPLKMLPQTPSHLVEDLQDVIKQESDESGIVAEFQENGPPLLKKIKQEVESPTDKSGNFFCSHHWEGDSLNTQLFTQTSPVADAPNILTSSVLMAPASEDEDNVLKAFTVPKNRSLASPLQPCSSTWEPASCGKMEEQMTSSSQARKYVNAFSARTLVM
In short: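 Reporter transcript levels, quantified by fluorescent RT-PCR and capillary electrophoresis, serve as the read-out. Transfected HepG2 cells carrying cis-promoter reporter units are dosed for 24 hours, and curves are fitted bidirectionally against DMSO controls.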

[12] = ATG_GAL4_TRANS: Attagene TRANS-FACTORIAL HepG2 Assay for GAL4 (Internal Marker) (AID 2282976; active = hit-call score of the fitted dose curve at least 0.9, where 1 is the maximum); conditions: HepG2 Attagene TRANS GAL4 internal marker reporter
In short: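 RT-PCR/capillary electrophoresis readout of reporter mRNA. HepG2, transient MRTU transfection (GAL4-UAS reporters), 24 h compound exposure. Background-control endpoint, positive direction vs DMSO baseline.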

[13] = target: Glucocorticoid receptor (Homo sapiens) (UniProt P04150); experiment: ATG_GR_TRANS: Attagene TRANS-FACTORIAL HepG2 Assay for human Glucocorticoid Receptor (GR) (AID 2282978; active = hit-call score of the fitted dose curve at least 0.9, where 1 is the maximum;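 note: activators score as hits since higher reporter transcript over DMSO is fitted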); conditions: HepG2 Attagene TRANS GR reporter, mRNA transcription
Sequence of Glucocorticoid receptor (Homo sapiens) (P04150 whole entry, looked up, the tested form may be a part): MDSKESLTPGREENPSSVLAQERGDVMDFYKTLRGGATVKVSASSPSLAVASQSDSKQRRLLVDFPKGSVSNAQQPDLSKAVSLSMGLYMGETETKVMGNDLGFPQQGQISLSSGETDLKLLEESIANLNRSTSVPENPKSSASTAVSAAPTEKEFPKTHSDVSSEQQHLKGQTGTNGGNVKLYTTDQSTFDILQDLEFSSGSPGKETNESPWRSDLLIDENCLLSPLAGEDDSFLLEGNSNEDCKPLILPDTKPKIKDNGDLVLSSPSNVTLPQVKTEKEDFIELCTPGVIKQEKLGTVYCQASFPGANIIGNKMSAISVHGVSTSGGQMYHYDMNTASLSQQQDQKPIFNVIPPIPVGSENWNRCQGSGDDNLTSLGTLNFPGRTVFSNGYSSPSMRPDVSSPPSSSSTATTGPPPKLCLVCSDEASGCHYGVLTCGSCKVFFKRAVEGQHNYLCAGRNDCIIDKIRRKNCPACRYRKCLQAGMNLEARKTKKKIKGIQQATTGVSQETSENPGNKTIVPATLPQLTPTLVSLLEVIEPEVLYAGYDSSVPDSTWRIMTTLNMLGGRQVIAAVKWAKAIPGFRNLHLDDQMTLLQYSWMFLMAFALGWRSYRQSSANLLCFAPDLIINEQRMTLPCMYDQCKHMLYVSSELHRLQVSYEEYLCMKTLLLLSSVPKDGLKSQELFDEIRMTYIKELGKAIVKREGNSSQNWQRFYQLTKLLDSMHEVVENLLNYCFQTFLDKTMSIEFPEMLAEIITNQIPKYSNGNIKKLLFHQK
In short: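 Fluorescent capillary-electrophoresis quantitation of reporter mRNA is the readout, taken 24 h after dosing human HepG2 cells carrying transiently transfected GAL4-UAS reporter units activated by chimeric NR-GAL4 fusions; activity scored as induction over DMSO.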

[14] = target: Hepatocyte nuclear factor 4-alpha (Homo sapiens) (UniProt P41235); experiment: ATG_HNF4a_TRANS: Attagene TRANS-FACTORIAL HepG2 Assay for human Hepatocyte Nuclear Factor 4 alpha (HNF4a) (AID 2282982; active = hit-call score of the fitted dose curve at least 0.9, where 1 is the maximum); conditions: HepG2 HNF4a transactivation reporter, mRNA readout
Sequence of Hepatocyte nuclear factor 4-alpha (Homo sapiens) (P41235 whole entry, looked up, the tested form may be a part): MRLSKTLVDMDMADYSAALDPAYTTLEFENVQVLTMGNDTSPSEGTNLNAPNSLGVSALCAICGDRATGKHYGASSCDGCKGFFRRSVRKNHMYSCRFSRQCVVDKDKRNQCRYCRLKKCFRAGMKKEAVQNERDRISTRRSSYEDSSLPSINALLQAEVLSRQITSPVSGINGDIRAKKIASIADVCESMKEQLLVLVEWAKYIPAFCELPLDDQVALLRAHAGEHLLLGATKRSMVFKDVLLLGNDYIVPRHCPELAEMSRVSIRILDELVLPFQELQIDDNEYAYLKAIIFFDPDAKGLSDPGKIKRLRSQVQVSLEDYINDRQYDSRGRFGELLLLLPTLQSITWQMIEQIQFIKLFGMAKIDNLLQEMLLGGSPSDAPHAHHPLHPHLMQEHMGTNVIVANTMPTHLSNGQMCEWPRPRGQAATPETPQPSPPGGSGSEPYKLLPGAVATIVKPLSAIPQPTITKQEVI
In short: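 Activity of an exogenous HNF4a–Gal4 fusion scored as induced GAL4-UAS reporter transcripts after 24 h chemical exposure of transfected human HepG2 cells. Read-out via RT-PCR with 6-FAM labelling and capillary electrophoresis; rise over DMSO baseline.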

[15] = target: Oxysterols receptor LXR-alpha (Homo sapiens) (UniProt Q13133); experiment: ATG_LXRa_TRANS: Attagene TRANS-FACTORIAL HepG2 Assay for human Liver X Receptor alpha (LXRa) (AID 2282980; active = hit-call score of the fitted dose curve at least 0.9, where 1 is the maximum); conditions: HepG2 Attagene TRANS reporter, LXRa transactivation
Sequence of Oxysterols receptor LXR-alpha (Homo sapiens) (Q13133 whole entry, looked up, the tested form may be a part): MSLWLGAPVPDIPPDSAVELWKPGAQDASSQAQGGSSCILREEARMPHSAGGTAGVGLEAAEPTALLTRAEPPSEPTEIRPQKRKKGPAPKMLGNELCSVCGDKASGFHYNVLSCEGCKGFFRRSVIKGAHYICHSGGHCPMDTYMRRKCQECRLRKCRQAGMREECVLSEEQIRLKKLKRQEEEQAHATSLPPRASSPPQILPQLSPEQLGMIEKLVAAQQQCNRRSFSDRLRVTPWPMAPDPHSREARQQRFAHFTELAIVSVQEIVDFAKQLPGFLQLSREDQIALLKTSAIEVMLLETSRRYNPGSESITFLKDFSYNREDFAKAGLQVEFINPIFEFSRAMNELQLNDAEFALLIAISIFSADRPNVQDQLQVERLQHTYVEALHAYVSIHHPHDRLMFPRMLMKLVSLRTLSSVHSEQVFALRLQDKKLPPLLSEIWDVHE
In short: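 Read-out: reporter transcript levels by RT-PCR plus capillary electrophoresis, fluorescence intensity. Transiently transfected HepG2, exogenous NR-GAL4 chimera, GAL4-UAS reporters; 24 h compound exposure. Activity = increase over DMSO negative control.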

[16] = target: Oxysterols receptor LXR-beta (Homo sapiens) (UniProt P55055); experiment: ATG_LXRb_TRANS: Attagene TRANS-FACTORIAL HepG2 Assay for human Liver X Receptor beta (LXRb) (AID 2282981; active = hit-call score of the fitted dose curve at least 0.9, where 1 is the maximum); conditions: HepG2 Attagene TRANS GAL4-LXRb reporter, mRNA
Sequence of Oxysterols receptor LXR-beta (Homo sapiens) (P55055 whole entry, looked up, the tested form may be a part): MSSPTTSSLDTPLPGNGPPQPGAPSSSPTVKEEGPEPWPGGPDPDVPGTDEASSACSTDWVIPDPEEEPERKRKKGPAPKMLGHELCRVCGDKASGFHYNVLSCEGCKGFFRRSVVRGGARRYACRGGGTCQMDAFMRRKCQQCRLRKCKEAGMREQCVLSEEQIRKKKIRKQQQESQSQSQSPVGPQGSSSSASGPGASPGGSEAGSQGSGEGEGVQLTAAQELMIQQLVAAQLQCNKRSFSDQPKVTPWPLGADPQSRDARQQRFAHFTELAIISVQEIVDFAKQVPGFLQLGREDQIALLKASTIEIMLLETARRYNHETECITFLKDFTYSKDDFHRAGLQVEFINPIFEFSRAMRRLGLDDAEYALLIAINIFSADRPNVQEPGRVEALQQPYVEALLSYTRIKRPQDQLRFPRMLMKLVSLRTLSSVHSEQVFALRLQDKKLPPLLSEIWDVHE
In short: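 After 24 h chemical treatment of transfected HepG2 cells carrying exogenous NR-Gal4 chimeras, reporter mRNA was quantified by fluorescent RT-PCR and capillary electrophoresis; activity taken as increase over DMSO controls.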

[17] = target: Bile acid receptor (Homo sapiens) (UniProt Q96RI1); experiment: ATG_FXR_TRANS: Attagene TRANS-FACTORIAL HepG2 Assay for Farnesoid X Receptor (FXR) (AID 2282979; active = hit-call score of the fitted dose curve at least 0.9, where 1 is the maximum;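 note: hits raise reporter mRNA above DMSO so AC50 marks FXR activation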); conditions: HepG2 Attagene TRANS FXR-GAL4 reporter transcription
Sequence of Bile acid receptor (Homo sapiens) (Q96RI1 whole entry, looked up, the tested form may be a part): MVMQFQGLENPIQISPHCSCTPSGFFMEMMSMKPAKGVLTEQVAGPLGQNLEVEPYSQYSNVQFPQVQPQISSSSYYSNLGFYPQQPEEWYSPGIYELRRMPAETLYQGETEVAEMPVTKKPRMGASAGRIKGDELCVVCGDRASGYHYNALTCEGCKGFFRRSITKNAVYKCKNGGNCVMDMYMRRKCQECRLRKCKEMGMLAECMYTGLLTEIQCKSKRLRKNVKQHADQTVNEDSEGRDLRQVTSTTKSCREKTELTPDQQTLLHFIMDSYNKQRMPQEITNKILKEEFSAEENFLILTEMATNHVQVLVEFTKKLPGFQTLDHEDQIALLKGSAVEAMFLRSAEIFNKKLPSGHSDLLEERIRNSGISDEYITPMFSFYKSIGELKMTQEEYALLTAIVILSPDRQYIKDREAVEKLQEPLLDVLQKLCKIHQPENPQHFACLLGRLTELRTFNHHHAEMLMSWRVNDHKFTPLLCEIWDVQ
In short: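 Read-out: fluorescent reporter transcripts quantified by capillary electrophoresis after RT-PCR of total RNA. Source cells were HepG2 transiently carrying chimeric NR-GAL4 plus GAL4-UAS reporter units, dosed 24 h. Activity fitted upward relative to DMSO baseline.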

Structure (SMILES)	outcome [1]	outcome [2]	outcome [3]	outcome [4]	outcome [5]	outcome [6]	outcome [7]	outcome [8]	outcome [9]	outcome [10]	outcome [11]	outcome [12]	outcome [13]	outcome [14]	outcome [15]	outcome [16]	AC50 [1]	AC50 [4]	AC50 [5]	outcome [17]
CCCC1CCC(=O)CC1	inactive	inactive	inactive	inactive	inactive	inactive	inactive	inactive	inactive	inactive	inactive	–	–	–	–	–	–	–	–	–
CCC(=O)OC/C=C(\C)CCC=C(C)C	inactive	inactive	inactive	inactive	inactive	inactive	–	inactive	–	–	inactive	inactive	inactive	inactive	–	–	–	–	–	–
CC(=O)CCc1ccc(O)cc1	inactive	inactive	inactive	inactive	inactive	inactive	inactive	inactive	–	–	inactive	inactive	–	–	inactive	inactive	–	–	–	–
CC(CCO)CC(C)(C)C (configuration not stated)	inactive	inactive	inactive	inactive	inactive	inactive	inactive	–	–	inactive	inactive	–	inactive	inactive	inactive	–	–	–	–	–
CC(=O)C1=C(C)[C@@H]2C[C@@]3(C1)[C@H](C)CC[C@H]3C2(C)C	–	inactive	inactive	–	–	inactive	inactive	–	–	inactive	inactive	–	–	–	–	–	77.7 µM (active)	161 µM (active)	2.65 µM (active)	inactive
CC(C)=CC(=O)O	inactive	inactive	inactive	inactive	–	inactive	–	inactive	inactive	inactive	inactive	inactive	–	inactive	inactive	–	–	–	49.1 µM (active)	–
CCCCOCCOCCO	inactive	inactive	inactive	inactive	inactive	inactive	inactive	–	inactive	inactive	inactive	inactive	inactive	–	–	–	–	–	–	–
CCOC(=O)C=Cc1ccccc1	inactive	inactive	inactive	inactive	inactive	inactive	inactive	–	inactive	inactive	inactive	inactive	–	–	inactive	–	–	–	–	–
CC(C)(C)c1ccc(S)cc1	inactive	inactive	inactive	inactive	inactive	inactive	–	–	inactive	–	inactive	inactive	inactive	–	–	–	–	–	–	–
CCCC1CCOC(C)S1 (configuration not stated)	inactive	inactive	inactive	inactive	inactive	inactive	inactive	–	–	–	inactive	–	–	–	inactive	–	–	–	–	–
